Experimental data as given in PubChem BioAssay (Tox21).
Records with an inconclusive call do not appear. Active and inactive are the calls of the source. Unless noted, calls come from the whole dose curve; as a rule, active = well fitted curve in the direction sought with a large enough effect in the repeat runs; inconclusive = weak or mixed curves; inactive = no such curve, though single readings can be large; an effect the other way counts as inactive or inconclusive.

Legend:
[1] = qHTS assay to identify small molecule antagonists of the sonic hedgehog signaling (Shh) pathway (AID 1259369; calls by dose curve; note: nearly all actives have a fitted effect of over 45% in size)
In short: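 Read-out is luminescence from a firefly luciferase gene controlled by the Gli1 response element, in 3T3Gli1-Luc cells pre-incubated 4hr then exposed to compounds and conditioned medium for 24hr.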

[2] = target: Estrogen receptor beta (Homo sapiens) (UniProt Q92731); assay: qHTS assay to identify small molecule antagonists of the estrogen receptor beta (ER-beta) signaling pathway (AID 1259378; active = well fitted inhibition curve with a large enough effect in the signal ratio in the repeat runs, not every such curve was filed as active; the % refers to the signal ratio)
Sequence of Estrogen receptor beta (Homo sapiens) (Q92731 whole entry, looked up): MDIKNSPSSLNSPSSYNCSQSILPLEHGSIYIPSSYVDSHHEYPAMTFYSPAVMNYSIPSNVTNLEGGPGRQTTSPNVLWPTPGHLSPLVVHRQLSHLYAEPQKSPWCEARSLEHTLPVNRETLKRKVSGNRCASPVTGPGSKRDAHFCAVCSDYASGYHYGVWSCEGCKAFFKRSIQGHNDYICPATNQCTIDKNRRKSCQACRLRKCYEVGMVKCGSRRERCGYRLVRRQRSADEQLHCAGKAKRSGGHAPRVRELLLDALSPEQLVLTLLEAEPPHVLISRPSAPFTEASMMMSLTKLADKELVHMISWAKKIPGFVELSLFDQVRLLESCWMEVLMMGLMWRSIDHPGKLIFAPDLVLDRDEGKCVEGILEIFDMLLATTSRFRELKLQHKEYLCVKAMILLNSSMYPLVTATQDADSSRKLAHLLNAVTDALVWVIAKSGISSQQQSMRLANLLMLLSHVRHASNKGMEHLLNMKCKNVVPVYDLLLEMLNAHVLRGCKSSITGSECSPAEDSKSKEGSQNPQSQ
In short: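 ER-beta-UAS-bla HEK293T (GripTite) cells in 2% charcoal-stripped FBS medium were preincubated 6 hr at 37C, dosed with compound, then stimulated with 1 nM E2 (final) for 16 hr; beta-lactamase reporter read by B/G FRET fluorescence after 2 hr substrate loading.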

[3] = qHTS assay to identify small molecule agonists of the androgen receptor (AR) signaling pathway in the presence of an antagonist - cell viability counter screen (AID 1259379);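 note: MDA-kb2 human breast cancer cells carrying an MMTV luciferase reporter; series mostly up to about 92 µM; nearly all actives have a fitted effect of over 25% in size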
In short: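 Each compound was tested at 15 concentrations on MDA-kb2 cells in the presence of 3.0uM nilutamide. Viability was measured by CellTiter-Fluor fluorescence after a 16 hr incubation at 37C in a CO2-free atmosphere.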

[4] = qHTS assay to identify small molecule agonists of the estrogen receptor beta (ER-beta) signaling pathway - cell viability counter screen (AID 1259380); note: nearly all actives have a fitted effect of over 30% in size
In short: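 Compounds dissolved in DMSO were pin-transferred onto ER-beta-UAS-bla HEK293T cells that had settled 6 hr, and exposure ran 16 hr at 37C. Following the reporter read, CellTiter-Glo luminescence after 30 min at room temperature indicated cytotoxicity.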

[5] = qHTS assay to identify small molecule antagonists of the estrogen receptor beta (ER-beta) signaling pathway - cell viability counter screen (AID 1259382); note: series mostly up to about 92 µM; nearly all actives have a fitted effect of over 55% in size
In short: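 CellTiter-Glo ATP luminescence measured after the LiveBLAzer read in the same wells; ER-beta-UAS-bla HEK293T cells, 16 hr compound treatment with 1nM 17-beta-estradiol agonist at 37C, 5% CO2.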

[6] = qHTS assay to identify small molecule agonists or antagonists of the thyroid stimulating hormone receptor (TSHR) signaling pathway - wild type cell line counter screen (AID 1259384; calls by dose curve)
In short: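 Wild-type HEK293 cells were plated 18 h at 37 C/5% CO2, pin-dosed with compound plus Ro20-1724 medium, held 30 min at room temperature, then given cAMP-d2 and anti-cAMP-cryptate; fluorescence was read after 1 h. Fifteen concentrations, triplicate.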

[7] = target: Thyrotropin receptor (Homo sapiens) (UniProt P16473); assay: qHTS assay to identify small molecule antagonists of the thyroid stimulating hormone receptor (TSHR) signaling pathway (AID 1259385; calls by dose curve; note: nearly all actives have a fitted effect of over 20% in size)
Sequence of Thyrotropin receptor (Homo sapiens) (P16473 whole entry, looked up): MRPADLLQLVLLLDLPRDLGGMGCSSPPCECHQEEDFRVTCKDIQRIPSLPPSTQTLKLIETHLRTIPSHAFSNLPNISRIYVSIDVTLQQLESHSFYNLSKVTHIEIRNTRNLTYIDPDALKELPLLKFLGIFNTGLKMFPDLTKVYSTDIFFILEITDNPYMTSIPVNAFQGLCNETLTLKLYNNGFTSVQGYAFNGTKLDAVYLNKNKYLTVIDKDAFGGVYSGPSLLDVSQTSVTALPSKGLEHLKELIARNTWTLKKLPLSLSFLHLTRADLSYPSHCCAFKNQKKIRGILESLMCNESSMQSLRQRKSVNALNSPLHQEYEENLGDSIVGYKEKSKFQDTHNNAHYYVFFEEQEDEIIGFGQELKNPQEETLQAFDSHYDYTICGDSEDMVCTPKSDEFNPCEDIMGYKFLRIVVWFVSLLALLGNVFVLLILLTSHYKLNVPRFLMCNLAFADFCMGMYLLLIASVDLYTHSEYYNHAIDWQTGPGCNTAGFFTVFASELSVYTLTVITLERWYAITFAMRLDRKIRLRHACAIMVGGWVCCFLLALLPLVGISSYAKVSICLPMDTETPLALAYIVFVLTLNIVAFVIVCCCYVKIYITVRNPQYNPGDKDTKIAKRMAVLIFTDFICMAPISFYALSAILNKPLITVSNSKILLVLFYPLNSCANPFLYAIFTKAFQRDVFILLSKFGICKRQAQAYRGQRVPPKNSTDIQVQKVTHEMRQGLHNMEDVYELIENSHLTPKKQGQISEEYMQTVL
In short: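 TSHR-HEK293 cells were plated and held 18 h at 37C/5% CO2, then given compound plus Ro20-1724 and stimulated with TSH at 1.5 ng/mL final. After 30 min at room temperature, cAMP was detected with cAMP-d2/anti-cAMP-cryptate (1 h) by fluorescence.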

[8] = qHTS assay to identify small molecule agonists of the estrogen receptor alpha (ER-alpha) signaling pathway in the presence of an antagonist - cell viability counter screen (AID 1259386);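 note: series mostly up to about 92 µM; cells exposed to compounds for 22 h at 37 °C before the viability read; nearly all actives have a fitted effect of over 30% in size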
In short: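 Using estrogen-depleted VM7Luc4E2 cells, the 15-concentration compound series was applied together with 10.0nM ICI-182,780 and incubated 22hr at 37C/5% CO2. Cell viability was then scored by CellTiter-Fluor.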

[9] = target: Progesterone receptor (Homo sapiens) (UniProt P06401); assay: qHTS assay to identify small molecule agonists of the progesterone receptor (PR) signaling pathway (AID 1346784; calls by dose curve; note: nearly all actives have a fitted effect of over 30% in size)
Sequence of Progesterone receptor (Homo sapiens) (P06401 whole entry, looked up): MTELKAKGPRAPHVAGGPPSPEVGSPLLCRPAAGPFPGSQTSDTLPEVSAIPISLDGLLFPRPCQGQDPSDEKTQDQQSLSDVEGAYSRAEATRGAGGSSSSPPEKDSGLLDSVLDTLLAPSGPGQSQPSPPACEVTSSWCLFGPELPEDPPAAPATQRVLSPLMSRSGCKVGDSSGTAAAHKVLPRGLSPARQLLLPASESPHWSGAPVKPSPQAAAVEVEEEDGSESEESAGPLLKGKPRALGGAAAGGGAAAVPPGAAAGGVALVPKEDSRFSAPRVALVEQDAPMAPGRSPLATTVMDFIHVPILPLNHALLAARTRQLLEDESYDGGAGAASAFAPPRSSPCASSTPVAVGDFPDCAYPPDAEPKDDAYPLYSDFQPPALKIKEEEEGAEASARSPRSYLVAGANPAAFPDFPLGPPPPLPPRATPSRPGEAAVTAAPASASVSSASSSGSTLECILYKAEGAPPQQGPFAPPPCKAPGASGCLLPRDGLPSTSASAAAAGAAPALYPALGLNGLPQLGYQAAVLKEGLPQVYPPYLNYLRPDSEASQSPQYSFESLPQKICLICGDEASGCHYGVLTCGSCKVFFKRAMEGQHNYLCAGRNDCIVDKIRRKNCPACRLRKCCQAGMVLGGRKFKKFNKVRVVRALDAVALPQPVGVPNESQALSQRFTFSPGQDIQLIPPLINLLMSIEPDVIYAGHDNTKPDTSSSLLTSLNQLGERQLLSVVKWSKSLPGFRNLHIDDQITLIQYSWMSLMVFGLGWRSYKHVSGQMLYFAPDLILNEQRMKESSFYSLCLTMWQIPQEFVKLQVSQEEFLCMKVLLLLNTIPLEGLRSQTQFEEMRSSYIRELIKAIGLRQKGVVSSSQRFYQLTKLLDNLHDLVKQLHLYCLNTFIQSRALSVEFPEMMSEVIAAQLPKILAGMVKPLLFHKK
In short: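 HEK 293T PR-UAS-bla reporter cells, 2% charcoal-stripped FBS; 6 hr settle at 37C/5% CO2, compound (DMSO) 16 hr, LiveBLAzer B/G FRET substrate 2 hr RT, fluorescence intensity read.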

[10] = target: Progesterone receptor (Homo sapiens) (UniProt P06401); assay: qHTS assay to identify small molecule antagonists of the progesterone receptor (PR) signaling pathway (AID 1346795; active = well fitted inhibition curve with a large enough effect in the signal ratio in the repeat runs, not every such curve was filed as active; the % refers to the signal ratio)
In short: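 Beta-lactamase reporter, HEK293T PR-UAS-bla line; 2% charcoal-stripped FBS; 6 hr pre-incubation, 37C/5% CO2. Compound + R5020 1 nM final, 16 hr. LiveBLAzer B/G FRET substrate, 2 hr RT; fluorescence intensity read.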

[11] = qHTS assay to identify small molecule antagonists of the progesterone receptor (PR) signaling pathway - cell viability counter screen (AID 1346798); note: series mostly up to about 92 µM; nearly all actives have a fitted effect of over 50% in size
In short: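 Luminescence readout (CellTiter-Glo, 30 min, RT) of viability in PR-UAS-bla HEK293T cells exposed to compound and R5020 agonist for 16 hr at 37C, 5% CO2; run in the same wells as the beta-lactamase reporter read.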

[12] = qHTS assay to identify small molecule agonists of the progesterone receptor (PR) signaling pathway - cell viability counter screen (AID 1346799; calls by dose curve; note: nearly all actives have a fitted effect of over 45% in size)
In short: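 HEK293T PR-UAS-bla, 3,000 cells/well, 2% charcoal-stripped FBS; 6 h settle, compound 16 h at 37C/5% CO2; LiveBLAzer 2 h RT, then CellTiter-Glo 30 min RT, luminescence read.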

[13] = qHTS assay to identify small molecule antagonists of the TGF-beta/Smad signaling pathway - cell viability counter screen (AID 1346824); note: nearly all actives have a fitted effect of over 50% in size
In short: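 SBE-bla HEK 293T cells were plated overnight at 37 C, then given compounds in DMSO plus TGF-beta1 (added as 0.25 ng/mL solution) for 5 hr. After the bla read, CellTiter-Glo was added to the same wells and luminescence read after 30 min at room temperature.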

[14] = qHTS assay to identify small molecule agonists of the TGF-beta/Smad signaling pathway - cell viability counter screen (AID 1346829); note: top concentration of the series differs between compounds; nearly all actives have a fitted effect of over 45% in size
In short: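 Luminescence from CellTiter-Glo, read after a 30 min room-temperature incubation, gives cell viability of SBE-bla HEK 293T cells treated 5 hr with compounds at 37 C.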

[15] = qHTS assay to identify small molecule agonists of the TGF-beta/Smad signaling pathway (AID 1346859; active = well fitted activation curve with a large enough effect in the signal ratio in the repeat runs, not every such curve was filed as active; the % refers to the signal ratio; note: series mostly up to about 77 µM)
In short: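 Read-out: fluorescence at 460 and 530 nm (405 nm excitation) after a 2 hr room-temperature incubation with beta-lactamase FRET substrate. SBE-bla HEK 293T cells had been treated with test compounds for 5 hr at 37 C.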

[16] = target: Thyrotropin-releasing hormone receptor (Homo sapiens) (UniProt P34981); assay: qHTS assay to identify small molecule antagonists of the thyrotropin-releasing hormone receptor (TRHR) signaling pathway (AID 1346877; active = well fitted inhibition curve with a large enough effect in the repeat runs, not every such curve was filed as active; note: series mostly up to about 51 µM)
Sequence of Thyrotropin-releasing hormone receptor (Homo sapiens) (P34981 whole entry, looked up): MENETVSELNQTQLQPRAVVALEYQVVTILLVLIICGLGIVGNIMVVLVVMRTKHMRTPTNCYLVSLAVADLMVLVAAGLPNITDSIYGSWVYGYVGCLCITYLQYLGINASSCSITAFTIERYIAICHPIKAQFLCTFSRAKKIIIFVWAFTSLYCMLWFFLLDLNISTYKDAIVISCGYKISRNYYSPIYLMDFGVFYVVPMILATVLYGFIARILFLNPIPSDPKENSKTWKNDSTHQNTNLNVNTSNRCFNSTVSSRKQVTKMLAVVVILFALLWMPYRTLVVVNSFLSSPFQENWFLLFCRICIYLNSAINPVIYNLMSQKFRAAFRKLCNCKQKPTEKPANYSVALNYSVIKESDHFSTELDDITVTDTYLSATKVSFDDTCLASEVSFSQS
In short: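 Calcium signal in dye-loaded TRHR/HEK293 cells; compounds added 5 min before TRH (1 nM final); fluorescence monitored 3 min at 1 s steps.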

[17] = target: Thyrotropin-releasing hormone receptor (Homo sapiens) (UniProt P34981); assay: qHTS assay to identify small molecule agonists of the thyrotropin-releasing hormone receptor (TRHR) signaling pathway (AID 1346891; calls by dose curve;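 note: HEK293 cells expressing TRHR with calcium dye readout; series mostly up to about 58 µM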)
In short: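 HEK293/TRHR cells, 1500 per well, 18 h 37 °C; Ca dye 2 h 37 °C; pin-tool compound addition (agonist mode); kinetic fluorescence 3 min, 1 s reads; 15 concentrations, triplicate.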

[18] = target: Androgen receptor (Homo sapiens) (UniProt P10275); assay: qHTS assay to identify small molecule agonists of the androgen receptor (AR) signaling pathway in the presence of an antagonist (AID 1259381; calls by dose curve; note: nearly all actives have a fitted effect of over 15% in size)
Sequence of Androgen receptor (Homo sapiens) (P10275 whole entry, looked up): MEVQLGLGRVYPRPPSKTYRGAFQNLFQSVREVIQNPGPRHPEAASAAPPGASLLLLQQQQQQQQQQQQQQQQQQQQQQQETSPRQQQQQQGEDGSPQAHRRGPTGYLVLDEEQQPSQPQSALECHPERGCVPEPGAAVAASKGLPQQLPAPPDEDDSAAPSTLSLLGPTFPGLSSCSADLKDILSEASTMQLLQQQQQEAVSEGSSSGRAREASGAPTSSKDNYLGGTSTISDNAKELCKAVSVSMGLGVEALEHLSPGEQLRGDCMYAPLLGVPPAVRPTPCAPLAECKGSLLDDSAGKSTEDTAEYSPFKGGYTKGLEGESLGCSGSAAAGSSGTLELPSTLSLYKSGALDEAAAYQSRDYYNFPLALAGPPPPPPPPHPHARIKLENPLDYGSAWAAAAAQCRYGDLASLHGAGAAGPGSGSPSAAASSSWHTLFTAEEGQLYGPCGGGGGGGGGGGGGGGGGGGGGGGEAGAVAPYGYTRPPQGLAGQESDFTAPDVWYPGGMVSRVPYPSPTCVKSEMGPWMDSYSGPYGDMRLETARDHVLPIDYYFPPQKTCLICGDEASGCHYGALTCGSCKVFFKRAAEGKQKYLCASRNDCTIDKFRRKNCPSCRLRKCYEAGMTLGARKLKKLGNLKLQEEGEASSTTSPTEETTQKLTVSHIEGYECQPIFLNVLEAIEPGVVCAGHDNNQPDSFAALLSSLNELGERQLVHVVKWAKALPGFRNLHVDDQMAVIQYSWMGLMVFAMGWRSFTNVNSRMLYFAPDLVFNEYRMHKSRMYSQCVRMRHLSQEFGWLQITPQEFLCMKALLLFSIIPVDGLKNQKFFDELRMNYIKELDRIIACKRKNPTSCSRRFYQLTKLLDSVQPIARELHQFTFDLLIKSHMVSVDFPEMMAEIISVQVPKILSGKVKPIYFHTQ
In short: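 Plated MDA-kb2 cells (3,000/well) were pre-incubated 5hr, given nilutamide (3.0uM final) or buffer, then dosed with compounds in DMSO at 15 concentrations. Luciferase activity was quantified by luminescence after 16hr at 37C.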

[19] = target: Estrogen receptor (Homo sapiens) (UniProt P03372); assay: qHTS assay to identify small molecule agonists of the estrogen receptor alpha (ER-alpha) signaling pathway in the presence of an antagonist (AID 1259383; calls by dose curve; note: top concentration of the series differs between compounds; nearly all actives have a fitted effect of over 15% in size)
Sequence of Estrogen receptor (Homo sapiens) (P03372 whole entry, looked up): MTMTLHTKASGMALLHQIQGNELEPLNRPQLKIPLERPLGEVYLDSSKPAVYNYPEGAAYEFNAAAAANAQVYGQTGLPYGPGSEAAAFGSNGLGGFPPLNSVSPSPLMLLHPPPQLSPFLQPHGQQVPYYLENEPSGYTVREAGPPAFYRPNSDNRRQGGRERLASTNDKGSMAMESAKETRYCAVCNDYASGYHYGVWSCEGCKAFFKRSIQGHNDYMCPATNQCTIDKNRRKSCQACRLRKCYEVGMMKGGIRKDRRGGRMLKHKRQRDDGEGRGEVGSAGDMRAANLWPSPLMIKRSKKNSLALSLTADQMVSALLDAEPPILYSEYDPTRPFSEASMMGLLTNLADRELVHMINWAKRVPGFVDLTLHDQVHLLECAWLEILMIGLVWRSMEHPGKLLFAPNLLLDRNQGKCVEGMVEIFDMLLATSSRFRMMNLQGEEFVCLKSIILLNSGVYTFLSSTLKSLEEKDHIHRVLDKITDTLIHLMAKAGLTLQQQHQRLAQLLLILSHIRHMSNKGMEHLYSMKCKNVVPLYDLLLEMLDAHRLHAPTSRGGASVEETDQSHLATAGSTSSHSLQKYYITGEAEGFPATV
In short: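 Luminescent ERE-luciferase reporter, VM7Luc4E2 cells (endogenous ER-alpha); 10.0nM ICI-182,780 final; 15-point compound titration; 22hr at 37C; ONE-Glo, 30min RT.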
% is set by controls: 0 for no effect and ±100 for the full control effect.

O=C(O)C1CCC1
inactive: Potency [1] | Potency [2] | Potency [3] | Potency [4] | Potency [5] | outcome [6] | Potency [7] | outcome [8] | Potency [9] | Potency [10] | Potency [11] | Potency [12] | outcome [13] | outcome [14] | outcome [15] | outcome [16] | outcome [17]

CCCCCCCCN(C)CCCCCCCC
inactive: Potency [1] | Potency [3] | Potency [4] | Potency [18] | Potency [5] | outcome [6] | Potency [7] | outcome [8] | Potency [9] | Potency [10] | Potency [11] | Potency [12] | outcome [14] | outcome [15]

COC(=O)CCCC(=O)O
inactive: Potency [1] | Potency [2] | Potency [3] | Potency [4] | Potency [5] | Potency [19] | outcome [6] | Potency [11] | Potency [12] | outcome [13] | outcome [14] | outcome [15]

NC(=S)Nc1cccc2ccccc12
inactive: activity change, negative = inhibition [1] 0.0462% [at 8.39 µM] | activity, negative = inhibition [2] -5.64% [at 8.39 µM] | activity change, negative = cytotoxicity [3] -0.514% [at 8.39 µM] | activity change, negative = cytotoxicity [4] -0.0461% [at 8.39 µM] | activity change, negative = cytotoxicity [5] 8.83% [at 8.39 µM] | activity change, negative = inhibition [7] 2.83% [at 8.39 µM] | activity change, negative = cytotoxicity [8] 0.0918% [at 8.39 µM] | activation [9] -0.12% [at 8.39 µM] | activity change, negative = inhibition [10] -2.03% [at 8.39 µM] | activity change, negative = cytotoxicity [11] -13.4% [at 8.39 µM] | activity change, negative = cytotoxicity [12] -0.848% [at 8.39 µM] | viability change, negative = cytotoxic [13] 11.5% [at 6.97 µM] | activity change, negative = cytotoxicity [14] -4.69% [at 6.97 µM] | activation [15] -0.913% [at 6.97 µM] | activity, negative = inhibition [16] -0.447% [at 4.65 µM] | activation [17] -0.377% [at 5.23 µM]

Cc1ncc(CSSCc2cnc(C)c(O)c2CO)c(CO)c1O
inactive: Potency [1] | Potency [3] | Potency [4] | Potency [18] | Potency [5] | Potency [19] | outcome [6] | Potency [7] | outcome [8] | Potency [9] | Potency [10] | Potency [11] | Potency [12] | outcome [14] | outcome [15] | outcome [16] | outcome [17]

C1COCCO1
inactive: Potency [1] | Potency [3] | Potency [4] | Potency [18] | Potency [5] | Potency [19] | outcome [8] | Potency [9] | Potency [10] | Potency [11] | Potency [12] | outcome [13] | outcome [14] | outcome [15] | outcome [16] | outcome [17]

Cc1c(F)cc2c(=O)c(C(=O)O)cn3c2c1CCC3C (configuration not stated)
inactive: Potency [1] | Potency [3] | Potency [4] | Potency [18] | Potency [5] | Potency [19] | Potency [7] | outcome [8] | Potency [9] | Potency [10] | Potency [11] | Potency [12] | outcome [13] | outcome [14] | outcome [16] | outcome [17]

CCCCCCCCCCCCCCC
inactive: Potency [1] | Potency [2] | Potency [3] | Potency [5] | outcome [6] | Potency [7] | outcome [8] | Potency [9] | Potency [10] | Potency [11] | Potency [12] | outcome [13] | outcome [14] | outcome [15] | outcome [16] | outcome [17]

COCc1ccc(COC)cc1
inactive: Potency [1] | Potency [2] | Potency [3] | Potency [4] | Potency [5] | outcome [8] | Potency [9] | Potency [11] | Potency [12] | outcome [14] | outcome [15] | outcome [16] | outcome [17]

COc1cc(C(=O)N2CCOCC2)cc(OC)c1OC
inactive: Potency [1] | Potency [2] | Potency [3] | Potency [4] | Potency [5] | outcome [8] | Potency [11] | Potency [12] | outcome [13] | outcome [14] | outcome [15]

O=C1OC(=O)c2cc([N+](=O)[O-])ccc21
inactive: Potency [1] | Potency [2] | Potency [3] | Potency [4] | Potency [5] | Potency [19] | outcome [6] | Potency [7] | outcome [8] | Potency [9] | Potency [10] | Potency [11] | Potency [12] | outcome [14] | outcome [15] | outcome [16] | outcome [17]

CC(=O)N[C@@H](CCC(N)=O)C(=O)O
inactive: Potency [1] | Potency [2] | Potency [3] | Potency [5] | Potency [19] | outcome [8] | Potency [9] | Potency [10] | Potency [11] | Potency [12] | outcome [13] | outcome [14] | outcome [15] | outcome [16] | outcome [17]

CC(C)COC(=O)C(C)C
inactive: Potency [1] | Potency [2] | Potency [3] | Potency [4] | Potency [5] | Potency [7] | outcome [8] | Potency [11] | outcome [14] | outcome [15] | outcome [16] | outcome [17]

O=C(O)/C=C/c1ccc(/C=C/C(=O)O)cc1
inactive: Potency [1] | Potency [2] | Potency [3] | Potency [4] | Potency [5] | outcome [8] | Potency [9] | Potency [10] | Potency [11] | outcome [14] | outcome [15] | outcome [16] | outcome [17]

CNC(=O)c1c(I)c(NC(=O)CCCCC(=O)Nc2c(I)c(C(=O)O)c(I)c(C(=O)NC)c2I)c(I)c(C(=O)O)c1I
inactive: Potency [1] | Potency [2] | Potency [3] | Potency [4] | Potency [5] | Potency [19] | outcome [8] | Potency [9] | Potency [10] | Potency [11] | Potency [12] | outcome [14] | outcome [15] | outcome [16] | outcome [17]

COCCOC(=O)CC#N
inactive: Potency [1] | Potency [2] | Potency [3] | Potency [4] | Potency [5] | outcome [6] | Potency [7] | outcome [8] | Potency [9] | Potency [10] | Potency [11] | Potency [12] | outcome [13] | outcome [14] | outcome [15] | outcome [16] | outcome [17]
